Test results: PubChem BioAssay AID1159580 (chemical genetic matrix, 2015)
In all, about 5,500 compounds went through this assay and about 2,000 (36%) were called active. Not shown: some 18% with an inconclusive outcome. Cut-off read from the data, not from the text of the source: active = normalized growth mostly below about 0.91 (no sharp cut-off); inconclusive = no clear call, values can overlap the other calls; inactive = mostly above about 0.92. Some of the results follow.

Test: chemical genetic growth profiling, strain panel (AID 1159580);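 note: tested at 20 µM; growth read once vehicle control cultures reached saturation at 30 °C; 1 = growth at the plate median or of vehicle wells; lower values mean less growth of the strain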
Conditions: growth OD
[1] = S. cerevisiae deletion strains, locus YHR030C, strain SLT2, stronger effect = lower value
[2] = S. cerevisiae deletion strains, locus YHR079C, strain IRE1, stronger effect = lower value
[3] = S. cerevisiae deletion strains, locus YJL095W, strain BCK1, stronger effect = lower value
[4] = S. cerevisiae deletion strains, locus YJR066W, strain TOR1, stronger effect = lower value
[5] = S. cerevisiae deletion strains, locus YLR113W, strain HOG1, stronger effect = lower value
[6] = S. cerevisiae deletion strains, locus YNL183C, strain NPR1, stronger effect = lower value
[7] = S. cerevisiae deletion strains, locus YOR231W, strain MKK1, stronger effect = lower value
[8] = S. cerevisiae deletion strains, locus YPL256C, strain CLN2, stronger effect = lower value

Measured: normalized growth

Clc1ccc2c(c1)CCc1cccnc1C2=C1CCNCC1
inactive: [1] 0.968 | [2] 0.986 | [3] 1.04 | [4] 0.932 | [5] 1.03 | [6] 0.965 | [7] 0.992 | [8] 0.972

O=C1CCCCC/C=C/CCCCCCCCO1
inactive: S. cerevisiae deletion strains, locus YAL013W, strain DEP1, stronger effect = lower value 0.986 | S. cerevisiae deletion strains, locus YBR021W, strain FUR4, stronger effect = lower value 1.01 | S. cerevisiae deletion strains, locus YBR229C, strain ROT2, stronger effect = lower value 1 | S. cerevisiae deletion strains, locus YCL029C, strain bik1, stronger effect = lower value 1 | S. cerevisiae deletion strains, locus YDL035C, strain GPR1, stronger effect = lower value 0.988 | S. cerevisiae deletion strains, locus YDL074C, strain BRE1, stronger effect = lower value 0.949 | S. cerevisiae deletion strains, locus YDL101C, strain DUN1, stronger effect = lower value 0.994 | S. cerevisiae deletion strains, locus YDL134C, strain PPH21, stronger effect = lower value 0.999 | S. cerevisiae deletion strains, locus YDL185W, strain tfp1, stronger effect = lower value 0.999 | S. cerevisiae deletion strains, locus YDL192W, strain arf1, stronger effect = lower value 0.997 | S. cerevisiae deletion strains, locus YDR101C, strain arx1, stronger effect = lower value 0.979 | S. cerevisiae deletion strains, locus YDR150W, strain NUM1, stronger effect = lower value 1.01 | S. cerevisiae deletion strains, locus YDR162C, strain NBP2, stronger effect = lower value 1 | S. cerevisiae deletion strains, locus YDR318W, strain mcm21, stronger effect = lower value 0.985 | S. cerevisiae deletion strains, locus YDR388W, stronger effect = lower value 0.99 | S. cerevisiae deletion strains, locus YDR502C, strain sam2, stronger effect = lower value 0.969 | S. cerevisiae deletion strains, locus YEL061C, strain CIN8, stronger effect = lower value 0.999 | S. cerevisiae deletion strains, locus YER110C, stronger effect = lower value 0.992 | S. cerevisiae deletion strains, locus YER155C, strain BEM2, stronger effect = lower value 1 | S. cerevisiae deletion strains, locus YER167W, strain BCK2, stronger effect = lower value 0.974 | S. cerevisiae deletion strains, locus YGL078C, strain dbp3, stronger effect = lower value 1 | S. cerevisiae deletion strains, locus YGL086W, strain mad1, stronger effect = lower value 0.988 | S. cerevisiae deletion strains, locus YGL248W, strain PDE1, stronger effect = lower value 1 | S. cerevisiae deletion strains, locus YGR078C, strain PAC10, stronger effect = lower value 0.946 | S. cerevisiae deletion strains, locus YGR135W, strain pre9, stronger effect = lower value 0.956 | S. cerevisiae deletion strains, locus YGR229C, strain SMI1, stronger effect = lower value 0.893 | S. cerevisiae deletion strains, locus YGR252W, strain gcn5, stronger effect = lower value 0.999 | [1] 0.999 | S. cerevisiae deletion strains, locus YHR079C, strain IRE1 (second series), stronger effect = lower value 0.995 | S. cerevisiae deletion strains, locus YHR094C, strain hxt1, stronger effect = lower value 0.997 | S. cerevisiae deletion strains, locus YHR129C, strain ARP1, stronger effect = lower value 0.988 | S. cerevisiae deletion strains, locus YHR200W, strain rpn10, stronger effect = lower value 1 | S. cerevisiae deletion strains, locus YIL066C, strain RNR3, stronger effect = lower value 0.985 | S. cerevisiae deletion strains, locus YIL073C, strain SPO22, stronger effect = lower value 1.01 | S. cerevisiae deletion strains, locus YIL125W, strain kgd1, stronger effect = lower value 0.985 | S. cerevisiae deletion strains, locus YIR030C, strain dcg1, stronger effect = lower value 1 | [3] 0.924 | S. cerevisiae deletion strains, locus YJL134W, strain LCB3, stronger effect = lower value 1 | S. cerevisiae deletion strains, locus YJL168C, strain set2, stronger effect = lower value 0.988 | S. cerevisiae deletion strains, locus YJL187C, strain SWE1 (second series), stronger effect = lower value 1 | S. cerevisiae deletion strains, locus YJR043C, strain POL32, stronger effect = lower value 0.953 | S. cerevisiae deletion strains, locus YJR075W, strain HOC1, stronger effect = lower value 0.944 | S. cerevisiae deletion strains, locus YKL009W, strain mrt4, stronger effect = lower value 1.01 | S. cerevisiae deletion strains, locus YKL068W, stronger effect = lower value 1 | S. cerevisiae deletion strains, locus YKL085W, strain MDH1 (second series), stronger effect = lower value 1.01 | S. cerevisiae deletion strains, locus YKL085W, strain MDH1, stronger effect = lower value 1.01 | S. cerevisiae deletion strains, locus YKL190W, strain CNB1, stronger effect = lower value 1 | S. cerevisiae deletion strains, locus YKR001C, strain vps1, stronger effect = lower value 0.948 | S. cerevisiae deletion strains, locus YLR039C, strain RIC1, stronger effect = lower value 0.869 | S. cerevisiae deletion strains, locus YLR058C, strain SHM2, stronger effect = lower value 1 | S. cerevisiae deletion strains, locus YLR102C, strain apc9, stronger effect = lower value 0.997 | S. cerevisiae deletion strains, locus YLR262C, strain YPT6, stronger effect = lower value 0.859 | S. cerevisiae deletion strains, locus YLR268W, strain sec22, stronger effect = lower value 0.975 | S. cerevisiae deletion strains, locus YLR330W, strain CHS5, stronger effect = lower value 1.01 | S. cerevisiae deletion strains, locus YLR342W, strain FKS1 (second series), stronger effect = lower value 0.968 | S. cerevisiae deletion strains, locus YLR371W, strain rom2, stronger effect = lower value 0.999 | S. cerevisiae deletion strains, locus YLR418C, strain cdc73, stronger effect = lower value 0.848 | S. cerevisiae deletion strains, locus YML016C, strain PPZ1, stronger effect = lower value 1.01 | S. cerevisiae deletion strains, locus YML032C, strain rad52, stronger effect = lower value 0.983 | S. cerevisiae deletion strains, locus YML124C, strain tub3, stronger effect = lower value 0.995 | S. cerevisiae deletion strains, locus YMR078C, strain ctf18, stronger effect = lower value 0.99 | S. cerevisiae deletion strains, locus YMR223W, strain ubp8, stronger effect = lower value 0.973 | S. cerevisiae deletion strains, locus YMR263W, strain SAP30, stronger effect = lower value 0.97 | S. cerevisiae deletion strains, locus YMR307W, strain GAS1, stronger effect = lower value 0.898 | S. cerevisiae deletion strains, locus YNL067W, strain RPL9B, stronger effect = lower value 1.01 | S. cerevisiae deletion strains, locus YNL128W, strain TEP1, stronger effect = lower value 0.978 | S. cerevisiae deletion strains, locus YNL153C, strain GIM3, stronger effect = lower value 0.972 | S. cerevisiae deletion strains, locus YNL233W, strain BNI4, stronger effect = lower value 0.943 | S. cerevisiae deletion strains, locus YNL250W, strain rad50, stronger effect = lower value 0.99 | S. cerevisiae deletion strains, locus YNL271C, strain bni1, stronger effect = lower value 0.991 | S. cerevisiae deletion strains, locus YNL298W, strain CLA4, stronger effect = lower value 0.993 | S. cerevisiae deletion strains, locus YNL307C, strain MCK1, stronger effect = lower value 0.958 | S. cerevisiae deletion strains, locus YNL322C, strain KRE1, stronger effect = lower value 1 | S. cerevisiae deletion strains, locus YNR052C, strain pop2, stronger effect = lower value 1.01 | S. cerevisiae deletion strains, locus YOL006C, strain TOP1, stronger effect = lower value 0.936 | S. cerevisiae deletion strains, locus YOL012C, strain htz1 0.561 | S. cerevisiae deletion strains, locus YOL147C, strain pex11, stronger effect = lower value 1.01 | S. cerevisiae deletion strains, locus YOR061W, strain CKA2, stronger effect = lower value 1.01 | S. cerevisiae deletion strains, locus YOR069W, strain VPS5, stronger effect = lower value 1 | S. cerevisiae deletion strains, locus YOR136W, strain idh2, stronger effect = lower value 0.992 | S. cerevisiae deletion strains, locus YOR144C, strain elg1, stronger effect = lower value 1 | S. cerevisiae deletion strains, locus YOR184W, strain ser1, stronger effect = lower value 0.955 | S. cerevisiae deletion strains, locus YOR316C, strain cot1, stronger effect = lower value 0.999 | S. cerevisiae deletion strains, locus YPL055C, strain LGE1, stronger effect = lower value 0.996 | S. cerevisiae deletion strains, locus YPL241C, strain CIN2, stronger effect = lower value 1.01 | S. cerevisiae deletion strains, locus YPR119W, strain clb2, stronger effect = lower value 0.994 | S. cerevisiae deletion strains, locus YPR141C, strain kar3, stronger effect = lower value 0.991 | S. cerevisiae deletion strains, locus YPR163C, strain tif3, stronger effect = lower value 1.01 | S. cerevisiae deletion strains, locus YPR167C, strain met16, stronger effect = lower value 1 | S. cerevisiae deletion strains, strain wtn01, stronger effect = lower value 0.96 | S. cerevisiae strains, strain wild type, stronger effect = lower value 0.97

COC(=O)[C@@H]1C[C@H](OC(C)=O)C(=O)[C@H]2[C@@]1(C)CC[C@H]1C(=O)O[C@H](c3ccoc3)C[C@]21C
inactive: [1] 1 | [2] 0.994 | [3] 1 | [4] 0.936 | [5] 1.03 | [6] 0.957 | [7] 0.985 | [8] 1.01
